High-throughput results deposited in PubChem by Broad Institute.
aSyn 5UTR act: Activators working through SNCA 5'UTR binding (MLPCN). activity score, % (tested at 7.5 µM), hits read low. 300,000 tested, 7.1% active. alpha-synuclein 5'UTR reporter, activators screen; in the data active = activity score below about -60%
Numbers stand for hits. The list is a sample of the results.

What do the screens show for `CCCn1c(NCc2cccc(OC)c2O)nc2ccccc21`?
aSyn 5UTR act: -82

How did Cc1cccc(NC(=O)c2ccc3nccnc3c2)n1 do in these assays?
aSyn 5UTR act: -76

How did O=C(CSc1nnc2ccccn12)Nc1ccc2c(c1)OCCO2 do in these assays?
aSyn 5UTR act: -121.8

How did O=C(NC1=NCCS1)C12CC3CC(C1)CC(C(=O)NC1=NCCS1)(C3)C2 do in these assays?
aSyn 5UTR act: -70.9

Results for CSc1cccc(NC(=O)c2cnccn2)c1 ?
aSyn 5UTR act: -69

How did O=C(CCl)Nc1ccccc1C(=O)Nc1ccc2c(c1)OCO2 do in these assays?
aSyn 5UTR act: -87

How did COc1ccc(C(=O)Nc2cc(Cl)cc(Cl)c2)c(OC)n1 do in these assays?
aSyn 5UTR act: -114

How did CC(C)(C)c1csc(NC(=O)Nc2ccccc2)n1 do in these assays?
aSyn 5UTR act: -140.9

How did C/C(=N\NC(=O)c1ccccc1)c1ccc(C)c([N+](=O)[O-])c1 do in these assays?
aSyn 5UTR act: -109.0

What do the screens show for `Oc1ccc(/C=N/Nc2ccc(Cl)nn2)cc1O`?
aSyn 5UTR act: -134

How did Cc1c(/C=C/C(=O)c2ccccc2O)cnn1C do in these assays?
aSyn 5UTR act: -227

What do the screens show for `Cc1ccc(NC(=O)Nc2ccc(F)cc2)nc1`?
aSyn 5UTR act: -108.2

How did Cc1ccccc1Nc1nc(N)nc(COC(=O)c2cccn2C)n1 do in these assays?
aSyn 5UTR act: -122

How did Nc1nc(-c2ccc(Cl)cc2)nnc1-c1ccc(Br)cc1 do in these assays?
aSyn 5UTR act: -178

How did Cc1ccccc1C(=O)N/N=C/c1ccc([N+](=O)[O-])s1 do in these assays?
aSyn 5UTR act: inactive

How did CC(=O)c1ccc(NC(=O)CCc2c(C)nc3ncnn3c2C)cc1 do in these assays?
aSyn 5UTR act: -69

How did O=C(Nc1ccc2nccnc2c1)c1cnccn1 do in these assays?
aSyn 5UTR act: -78.7

How did Nc1nc(Cl)nc2c1ncn2C1CC(O)C(CO)O1 (stereo not given) do in these assays?
aSyn 5UTR act: inactive

Results for C=CCN1C(=O)S/C(=C\c2ccc(N3CCOCC3)cc2C)C1=O ?
aSyn 5UTR act: -152

How did Cc1cc(C(=O)CSc2nnc(N)s2)c(C)n1Cc1cccs1 do in these assays?
aSyn 5UTR act: inactive

How did COc1cccc2sc(N(CCCN(C)C)C(=O)c3ccc(S(=O)(=O)N4CCCc5ccccc54)cc3)nc12 do in these assays?
aSyn 5UTR act: inactive

How did COC(=O)c1ccc2nc(NC(=O)CSCC(=O)OCC(=O)c3ccccc3)sc2c1 do in these assays?
aSyn 5UTR act: -72.6

Results for O=C(Nc1ccc2c(c1)OCCO2)c1c(F)cccc1F ?
aSyn 5UTR act: -122.3

Results for CC(=O)Nc1cccc(OCCCNC(=O)c2ccc(C(C)(C)C)cc2)c1 ?
aSyn 5UTR act: -72

What do the screens show for `O=C(N/N=C/C=C\c1ccco1)c1ccccn1`?
aSyn 5UTR act: -144.9

How did CC(=O)N(c1nnc(-c2cccc(C)c2)s1)C1CCCC1 do in these assays?
aSyn 5UTR act: -159.6

How did CCOc1ccc(C(=O)CSCCC(=O)O)cc1 do in these assays?
aSyn 5UTR act: inactive

What do the screens show for `Cc1cc(=O)oc2c(C(=O)/C=C\c3cccs3)c(O)ccc12`?
aSyn 5UTR act: -89

Results for COc1ccc(C(=O)NCCC2=CCCCC2)cc1OC1CCN(C(C)C)CC1 ?
aSyn 5UTR act: -74

Results for O=C(Cc1noc2ccccc12)Nc1ccc(Cl)cc1 ?
aSyn 5UTR act: -68.5

Results for O=C(O)c1ccc(N/N=C/c2ccc(-c3ccc(Cl)cc3Cl)o2)cc1 ?
aSyn 5UTR act: -62.3

How did O=C(Nc1cccnc1)c1ccc2ccccc2c1O do in these assays?
aSyn 5UTR act: -136.8

What do the screens show for `CCOC(=O)CC(=O)CSc1ncnc2c1cnn2-c1ccccc1`?
aSyn 5UTR act: -104.5

Results for C(=N\Nc1nc2ccccc2s1)/c1ccco1 ?
aSyn 5UTR act: -80

How did BrC(=C\c1ccccc1)/C=N/N1CCN(c2ccccn2)CC1 do in these assays?
aSyn 5UTR act: -70.4

How did Cc1ccccc1Nc1nc(N)nc(CSc2nnnn2C)n1 do in these assays?
aSyn 5UTR act: -109.3

What do the screens show for `NNc1nc2c(-c3cccc(C(F)(F)F)c3)nnn2c2ccccc12`?
aSyn 5UTR act: -70.9

What do the screens show for `Cc1cc2ncc(-c3cccc(Cl)c3)cn2n1`?
aSyn 5UTR act: -117

What do the screens show for `COc1cc(Cl)cc(/C=C/c2ccc3ccccc3n2)c1OC(C)=O`?
aSyn 5UTR act: -126.7

How did CC1=NC(=O)C(N=Nc2ccccc2)N1c1ccccc1 (stereo not given) do in these assays?
aSyn 5UTR act: -109

Results for O=C(Cc1ccccc1)Nc1ccc(N2CCCCC2)cc1 ?
aSyn 5UTR act: -67.2

What do the screens show for `NNCCc1ccccc1`?
aSyn 5UTR act: -133

What do the screens show for `Cc1ccc(-c2noc(-c3ccoc3C)n2)cc1`?
aSyn 5UTR act: -186

Results for On1c(-c2ccccc2)nc2ccc(Cl)cc21 ?
aSyn 5UTR act: -149

How did COc1ccc2oc(C(=O)N3CCCc4ccccc43)c(C)c2c1 do in these assays?
aSyn 5UTR act: -91

Results for CCCCC(=O)N1CCN(c2nc3ccc(Cl)cc3s2)CC1 ?
aSyn 5UTR act: -148.1

What do the screens show for `Cc1cc(C)nc(NC(=O)/C=C/c2cccs2)c1`?
aSyn 5UTR act: -155

Results for CC(=Nc1ccccc1)c1sc2ccccc2c1O ?
aSyn 5UTR act: -383.5

Results for CC(C)=C(NC(=O)c1ccccc1)C(=O)N/N=C/c1ccc(O)cc1 ?
aSyn 5UTR act: -128

Results for N#Cc1c(N2CCCC2)nc(N)c2c(N)nc(N3CCCC3)cc12 ?
aSyn 5UTR act: -173

Results for CCNC(=S)Nc1cc(-c2ccc(Cl)cc2)[nH]n1 ?
aSyn 5UTR act: -86.5

How did O=C(NC(=S)Nc1ncc(Br)cc1Br)c1ccccc1 do in these assays?
aSyn 5UTR act: -152.9

Results for Cn1c(SCc2ccccc2F)nnc1-c1ccccn1 ?
aSyn 5UTR act: -123.3

What do the screens show for `COc1cc(NC2c3ccccc3C(=O)N2c2ccc(C)cn2)cc(OC)c1OC` (stereo not given)?
aSyn 5UTR act: -77

How did Nc1nc(COc2ccccc2C=O)nc(Nc2ccccc2)n1 do in these assays?
aSyn 5UTR act: -118.6

Results for Cc1ccsc1/C=N/NC(=O)c1ccco1 ?
aSyn 5UTR act: -81

Results for Cc1cc(N2CCOCC2)nc(SCC(=O)c2ccccc2)n1 ?
aSyn 5UTR act: -94

What do the screens show for `Cc1ccc(NC(=O)Nc2ccccc2)cc1[N+](=O)[O-]`?
aSyn 5UTR act: -145

What do the screens show for `Cc1ccc(O)c(-n2nc3ccccc3n2)c1`?
aSyn 5UTR act: -134

Results for O=c1cc(-c2ccc(O)cc2)oc2ccccc12 ?
aSyn 5UTR act: -138

How did O=[N+]([O-])c1cc(/C=N/N2CCCCC2)ccc1Cl do in these assays?
aSyn 5UTR act: -89

Results for CCc1ccc(C(=O)Nn2cnc3ccccc3c2=O)cc1 ?
aSyn 5UTR act: -150

How did COc1ccc(/C=C(/C(=O)c2cccs2)N2C=CC=CC2=C(C#N)C#N)cc1 do in these assays?
aSyn 5UTR act: -102

How did Oc1ccc(C=Nc2ccccc2-c2nc3ccccc3[nH]2)cc1 do in these assays?
aSyn 5UTR act: -142

How did CN(C)Cc1c(O)ccc2cc(-c3nc4ccccc4n3C)c(=O)oc12 do in these assays?
aSyn 5UTR act: -70

What do the screens show for `COc1ccc(-c2c(C)nn(-c3ccccc3)c2N)cc1`?
aSyn 5UTR act: -110.5

What do the screens show for `O=C(NCc1cccnc1)c1cc(-c2ccccc2)on1`?
aSyn 5UTR act: -89

Results for COc1cc(C(=O)OCC#N)ccc1OCc1c(C)noc1C ?
aSyn 5UTR act: -66

How did Cc1ccc(NCC(=O)Nc2ccc(Br)cc2)cc1C do in these assays?
aSyn 5UTR act: -126
